Data from PubChem BioAssay (NCI).
About 79,000 compounds went through this panel and 15% of them were active in at least one assay; those are over-represented in the sample as a whole. Active and inactive are the calls of the source. No stated cut-off is given here; in the data, active means growth inhibition above about 70%; inactive means the rest.

Legend:
[1] = NCI Yeast Anticancer Drug Screen. Data for the rad52 strain (AID 147);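 further: 0% = growth of vehicle-treated control cultures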; conditions: S. cerevisiae rad52 mutant growth inhibition, stronger effect = higher value
Procedure, shortened: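 Inhibition of yeast growth, referenced to vehicle controls, was the measured output for a strain with defective DNA damage repair.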

[2] = NCI Yeast Anticancer Drug Screen. Data for the wt1 strain (AID 149);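 further: 0% = growth of vehicle-treated wt1 cultures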; conditions: S. cerevisiae wt1 strain (SPY 50644) growth inhibition, stronger effect = higher value
Procedure, shortened: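 Growth inhibition read against vehicle controls after compound exposure of the wt1 yeast strain.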

[3] = NCI Yeast Anticancer Drug Screen. Data for the rad50EPP+ strain (AID 151);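 further: 0% = growth of vehicle-treated control cultures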; conditions: S. cerevisiae rad50 mutant strain, stronger effect = higher value
Procedure, shortened: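 Genetically defined yeast (rad50EPP+, DNA damage repair alteration) is grown with compound, and inhibition of growth is expressed relative to vehicle-treated controls.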

[4] = NCI Yeast Anticancer Drug Screen. Data for the mgt1 strain (AID 153); conditions: S. cerevisiae mgt1 mutant growth inhibition, stronger effect = higher value
Procedure, shortened: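 In the mgt1 strain, test compounds were added and growth inhibition was determined relative to vehicle-treated controls.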

[5] = NCI Yeast Anticancer Drug Screen. Data for the rad50 strain (AID 155);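 further: 0% = growth of vehicle-only cultures of the same strain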; conditions: S. cerevisiae rad50 strain growth inhibition, stronger effect = higher value
Procedure, shortened: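 Readout: growth inhibition relative to vehicle-treated cultures. Compound exposure was carried out in a genetically defined yeast strain deficient in DNA damage repair.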

[6] = NCI Yeast Anticancer Drug Screen. Data for the mec2-1 strain (AID 157); conditions: S. cerevisiae mec2-1 strain, stronger effect = higher value
Procedure, shortened: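 Each compound was tested on mec2-1 yeast, a strain altered in DNA damage repair or cell cycle control. Growth inhibition is reported relative to vehicle.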

[7] = NCI Yeast Anticancer Drug Screen. Data for the rad14 strain (AID 159);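 further: 0% = growth of vehicle-treated control cultures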; conditions: S. cerevisiae rad14 strain growth inhibition, stronger effect = higher value
Procedure, shortened: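 Growth inhibition vs vehicle controls; genetically altered yeast strain (DNA damage repair defect) treated with test compounds.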

[8] = NCI Yeast Anticancer Drug Screen. Data for the sgs1 mgt1 strain (AID 161);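 further: 0% = growth of cultures given vehicle only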; conditions: S. cerevisiae sgs1 mgt1 strain, stronger effect = higher value
Procedure, shortened: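 Mutant yeast exposed to compound; growth scored against vehicle-only wells.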

[9] = NCI Yeast Anticancer Drug Screen. Data for the CLN2oe strain (AID 163);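 further: 0% = growth of vehicle-only control cultures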; conditions: S. cerevisiae CLN2oe strain, stronger effect = higher value
Procedure, shortened: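 First, the altered yeast strain was treated with each compound; second, its growth was measured; finally, inhibition was derived by comparison with vehicle controls.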

[10] = NCI Yeast Anticancer Drug Screen. Data for the cln2 rad14 strain (AID 165);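 further: 0% = growth equal to vehicle treated cultures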; conditions: S. cerevisiae cln2 rad14 strain, stronger effect = higher value
Procedure, shortened: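 Test compounds were added to cln2 rad14 yeast cultures; inhibition of growth was then determined by comparison with vehicle treatment.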

[11] = NCI Yeast Anticancer Drug Screen. Data for the bub3 strain (AID 167); conditions: S. cerevisiae bub3 mutant strain, stronger effect = higher value
Procedure, shortened: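 Readout: yeast growth inhibition, expressed relative to vehicle-only wells. The test organism is a mutant strain from a panel with lesions in DNA repair or checkpoint genes.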

[12] = NCI Yeast Anticancer Drug Screen. Data for the wt2 strain (AID 169);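 further: 0% = growth of vehicle-treated yeast cultures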; conditions: S. cerevisiae wt2 strain growth inhibition, stronger effect = higher value
Procedure, shortened: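 The panel's yeast strains carry defined changes in DNA repair or cell cycle genes. Each strain is grown with compound, and growth loss is scored relative to vehicle.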

[13] = NCI Yeast Anticancer Drug Screen. Data for the mlh1 strain (AID 171);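 further: 0% = growth of vehicle-treated control cultures of the same strain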; conditions: S. cerevisiae mlh1 strain growth inhibition, stronger effect = higher value
Procedure, shortened: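 Inhibition values reflect reduced yeast growth in the presence of compound, referenced to vehicle controls, using a strain chosen for its alteration in DNA repair or cell cycle control.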

[14] = NCI Yeast Anticancer Drug Screen. Data for the sgs1 strain (AID 173);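 further: 0% = growth of vehicle-only control cultures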; conditions: S. cerevisiae sgs1 mutant, stronger effect = higher value
Procedure, shortened: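 Vehicle-treated cultures served as reference for growth inhibition of a yeast strain altered in DNA damage repair or cell cycle control after compound exposure.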

[15] = NCI Yeast Anticancer Drug Screen. Data for the mlh1 rad18 strain (AID 175); conditions: S. cerevisiae mlh1 rad18 strain growth inhibition, stronger effect = higher value
Procedure, shortened: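 Inhibition values reflect reduced growth of mutant yeast versus vehicle-treated controls following compound exposure; the mutations affect DNA damage repair.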

[16] = NCI Yeast Anticancer Drug Screen. Data for the rad18 strain (AID 177); conditions: S. cerevisiae rad18 mutant growth inhibition, stronger effect = higher value
Procedure, shortened: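 Steps: expose repair-mutant yeast to compound; measure growth; express as inhibition relative to vehicle control.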

[17] = at 5.0 µM (retest, dose inferred, filed as 0.5)
[18] = at 50.0 µM (retest, dose inferred, filed as 5.0)

Measured: growth inhibition

O=[N+]([O-])c1cc(S(=O)(=O)F)ccc1Cl
inactive: [1]; at 1.2 µM 20% | [1]; at 3.7 µM 24% | [1]; at 11.0 µM 49% | [2]; at 1.2 µM 27% | [2]; at 3.7 µM 28% | [2]; at 11.0 µM 9% | [3]; at 1.2 µM 13% | [3]; at 3.7 µM 20% | [3]; at 11.0 µM 47% | [4]; at 1.2 µM 11% | [4]; at 3.7 µM 20% | [4]; at 11.0 µM 18% | [5]; at 1.2 µM 18% | [5]; at 3.7 µM 20% | [5]; [17] 51% | [5]; at 11.0 µM 38% | [5]; [18] 57% | [6]; at 1.2 µM 27% | [6]; at 3.7 µM 25% | [6]; [17] 50% | [6]; at 11.0 µM 35% | [6]; [18] 62% | [7]; at 1.2 µM 1% | [7]; at 3.7 µM -6% | [7]; at 11.0 µM 7% | [8]; [17] 11% | [9]; at 1.2 µM 26% | [9]; at 3.7 µM 20% | [9]; at 11.0 µM 39% | [10]; [17] 27% | [11]; at 1.2 µM -10% | [11]; at 3.7 µM -6% | [11]; [17] 39% | [11]; at 11.0 µM 1% | [12]; at 1.2 µM -11% | [12]; at 3.7 µM -4% | [12]; at 11.0 µM 17% | [13]; at 1.2 µM 15% | [13]; at 3.7 µM 19% | [13]; at 11.0 µM 29% | [14]; at 1.2 µM 6% | [14]; at 3.7 µM 13% | [14]; at 11.0 µM 50% | [15]; [17] 32% | [15]; [18] 54% | [16]; at 1.2 µM 4% | [16]; at 3.7 µM 15% | [16]; at 11.0 µM 30%
active: [1]; at 33.0 µM 94% | [1]; at 100.0 µM 98% | [2]; at 33.0 µM 93% | [2]; at 100.0 µM 99% | [3]; at 33.0 µM 82% | [3]; at 100.0 µM 99% | [4]; at 33.0 µM 93% | [4]; at 100.0 µM 99% | [5]; at 33.0 µM 94% | [5]; at 50.0 µM 92.5% | [5]; at 100.0 µM 100% | [6]; at 33.0 µM 95% | [6]; at 50.0 µM 94.5% | [6]; at 100.0 µM 100% | [7]; at 33.0 µM 94% | [7]; at 100.0 µM 99% | [8]; [18] 100% | [8]; at 50.0 µM 93.4% | [9]; at 33.0 µM 93% | [9]; at 100.0 µM 98% | [10]; [18] 100% | [10]; at 50.0 µM 92.4% | [11]; at 33.0 µM 90% | [11]; [18] 99% | [11]; at 50.0 µM 93.2% | [11]; at 100.0 µM 98% | [12]; at 33.0 µM 85% | [12]; at 100.0 µM 98% | [13]; at 33.0 µM 95% | [13]; at 100.0 µM 99% | [14]; at 33.0 µM 97% | [14]; at 100.0 µM 98% | [15]; at 50.0 µM 92.8% | [16]; at 33.0 µM 92% | [16]; at 100.0 µM 99%

[O-][n+]1c2cccc(O)c2[n+]([O-])c2cccc(O)c21
active: [1]; at 11.0 µM 89% | [1]; at 33.0 µM 93% | [1]; at 100.0 µM 95% | [3]; at 11.0 µM 89% | [3]; at 33.0 µM 94% | [3]; at 100.0 µM 96% | [5]; at 11.0 µM 85% | [5]; at 33.0 µM 92% | [5]; [18] 95% | [5]; at 50.0 µM 86.4% | [5]; at 100.0 µM 95% | [6]; [18] 80% | [8]; [18] 81% | [10]; [18] 94% | [10]; at 50.0 µM 82.8% | [11]; [18] 72% | [15]; [18] 94% | [16]; at 3.7 µM 75% | [16]; at 11.0 µM 92% | [16]; at 33.0 µM 94% | [16]; at 100.0 µM 94%
inactive: [1]; at 1.2 µM 23% | [1]; at 3.7 µM 57% | [2]; at 1.2 µM 2% | [2]; at 3.7 µM 2% | [2]; at 11.0 µM 7% | [2]; at 33.0 µM 10% | [2]; at 100.0 µM 15% | [3]; at 1.2 µM 25% | [3]; at 3.7 µM 63% | [4]; at 1.2 µM 3% | [4]; at 3.7 µM 10% | [4]; at 11.0 µM 8% | [4]; at 33.0 µM 2% | [4]; at 100.0 µM 18% | [5]; at 1.2 µM 24% | [5]; at 3.7 µM 55% | [5]; [17] 15% | [6]; at 1.2 µM 3% | [6]; at 3.7 µM 9% | [6]; [17] 15% | [6]; at 11.0 µM 18% | [6]; at 33.0 µM 26% | [6]; at 50.0 µM 35.8% | [6]; at 100.0 µM 46% | [7]; at 1.2 µM 2% | [7]; at 3.7 µM 23% | [7]; at 11.0 µM 12% | [7]; at 33.0 µM 20% | [7]; at 100.0 µM 38% | [8]; [17] 6% | [8]; at 50.0 µM 35% | [9]; at 1.2 µM 0% | [9]; at 3.7 µM 0% | [9]; at 11.0 µM 3% | [9]; at 33.0 µM 11% | [9]; at 100.0 µM 11% | [10]; [17] 65% | [11]; at 1.2 µM 4% | [11]; at 3.7 µM 3% | [11]; [17] 0% | [11]; at 11.0 µM 0% | [11]; at 33.0 µM 3% | [11]; at 50.0 µM 42.8% | [11]; at 100.0 µM 1% | [12]; at 1.2 µM 2% | [12]; at 3.7 µM 5% | [12]; at 11.0 µM 11% | [12]; at 33.0 µM 12% | [12]; at 100.0 µM 24% | [13]; at 1.2 µM 3% | [13]; at 3.7 µM 0% | [13]; at 11.0 µM 11% | [13]; at 33.0 µM 18% | [13]; at 100.0 µM 44% | [14]; at 1.2 µM 6% | [14]; at 3.7 µM 14% | [14]; at 11.0 µM 31% | [14]; at 33.0 µM 46% | [14]; at 100.0 µM 66% | [15]; [17] -7% | [15]; at 50.0 µM 57.2% | [16]; at 1.2 µM 31%

O=C(O)CCCc1cc(I)c(N(CCCl)CCCl)c(I)c1
inactive: [1]; at 1.2 µM -18% | [1]; at 3.7 µM -35% | [1]; at 11.0 µM -14% | [2]; at 1.2 µM -59% | [2]; at 3.7 µM -53% | [2]; at 11.0 µM -59% | [2]; at 33.0 µM 68% | [3]; at 1.2 µM -25% | [3]; at 3.7 µM -15% | [3]; at 11.0 µM -27% | [3]; at 33.0 µM -23% | [3]; at 100.0 µM -33% | [4]; at 1.2 µM -20% | [4]; at 3.7 µM -42% | [4]; at 11.0 µM -42% | [5]; at 1.2 µM -60% | [5]; at 3.7 µM -55% | [5]; [17] 41% | [5]; at 11.0 µM -35% | [5]; at 33.0 µM 45% | [5]; at 50.0 µM 37.9% | [6]; at 1.2 µM -77% | [6]; at 3.7 µM -73%
active: [1]; at 33.0 µM 75% | [1]; at 100.0 µM 96% | [2]; at 100.0 µM 98% | [4]; at 33.0 µM 80% | [4]; at 100.0 µM 97% | [5]; [18] 98% | [5]; at 100.0 µM 94%
